The values below come from the supplement of paper PMC6518042.

This test has as its system Pectobacterium parmentieri SCC3193. The test can be described thus: DuctApe activity index (growth/respiration on compound as sole nutrient source, blank-subtracted) (activity index (0-3)); higher = stronger utilization of the compound, active = 3 or more. The note with it: nutrient role (plate category): carbon. The protocol:
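Biolog Phenotype Microarray plates PM1, PM2A (carbon), PM3 (nitrogen) and PM4 (phosphorus/sulfur) inoculated with P. parmentieri SCC3193 in M9-C minimal salts medium with Biolog dye A, and read in the OmniLog for 46 h. Each well was tested in triplicate and the experiment was run twice. DuctApe computed a blank-subtracted activity index (AV, 0-3) from the mean curves; growth is positive at AV >= 3 and negative at AV <= 2.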
As for `O=C(O)Cc1ccc(O)cc1` [p-Hydroxyphenyl Acetic acid], the DuctApe activity index was 0 (inactive).
As to `CCCCCC(=O)O` [Caproic acid], the DuctApe activity index was 0 (inactive).
As for `CO[C@H]1O[C@H](CO)[C@@H](O)[C@H](O)[C@@H]1O` [a-Methyl-D-Mannoside], the DuctApe activity index was 0 (inactive).
The value for `CC(O)C(C)O` (configuration not stated) [2,3-Butanediol] was 0 (inactive); that for `OCC(O)CO` [Glycerol] was 3 (active).
For the compound `O=C1O[C@H](CO)[C@@H](O)[C@H]1O` [D-Ribono-1,4-Lactone], the DuctApe activity index was 0 (inactive).
As for `OC[C@H]1O[C@H](O[C@H]2[C@H](O)[C@@H](O)[C@H](O)O[C@@H]2CO)[C@H](O)[C@@H](O)[C@@H]1O` [Maltose], the DuctApe activity index was 1 (inactive).
With `O=C(O)c1ccccc1O` [2-Hydroxybenzoic acid], the DuctApe activity index was 0 (inactive).
With `C/C(=C/C(=O)O)C(=O)O` [Citraconic acid], the DuctApe activity index is 0 (inactive).
`OC[C@H]1O[C@H](O[C@H]2[C@H](O)[C@@H](O)[C@@H](O[C@H]3[C@H](O)[C@@H](O)[C@@H](O)O[C@@H]3CO)O[C@@H]2CO)[C@H](O)[C@@H](O)[C@@H]1O` [Maltotriose]: the DuctApe activity index is 3 (active).
With `O=CC(=O)O` [Glyoxylic acid] the figure was 0 (inactive).
In the case of `NCCO` [2-Aminoethanol], the DuctApe activity index was 0 (inactive).
Turning to `CCC(C)N` (configuration not stated) [sec-Butylamine], the DuctApe activity index is 0 (inactive).
As for `O=C(O)[C@H]1O[C@@H](O)[C@H](O)[C@@H](O)[C@H]1O` [Pectin], the DuctApe activity index was 3 (active).
On to `CO[C@@H]1O[C@H](CO)[C@@H](O)[C@H](O)[C@H]1O` [b-Methyl-D-Glucoside], for which the DuctApe activity index was 3 (active).
On to `CO[C@@H]1OC[C@@H](O)[C@H](O)[C@H]1O` [b-Methyl-D-Xyloside], for which the DuctApe activity index was 0 (inactive).
In the case of `O=C1O[C@H]([C@@H](O)CO)[C@@H](O)[C@@H]1O` [L-Galactonic acid-g-Lactone], the DuctApe activity index is 3 (active).
